High-throughput results: PubChem, National Center for Advancing Translational Sciences (NCATS)
An excerpt weighted towards active compounds, which were near 21% of everything screened.
Shiga toxin inh: inhibitors of Shiga toxin in Vero cells. Vero cells, Shiga toxin protein synthesis inhibition reporter. inhibition, % at 38.7 µM. 290,000 compounds, 9.2% hits; in the data active means inhibition mostly above about 28%, no sharp cut-off; inactive means mostly below about 43%
Cycloheximide cs: counter-screen for Shiga toxin inhibitors: cycloheximide protein synthesis inhibition; cell reporter, cycloheximide protein synthesis inhibition counterscreen; max response, %; 300,000 compounds, 12% hits; AID 2314; in the data active means max response mostly above about 13%, no sharp cut-off; inactive means mostly below about 14%; further: read at 38.3 µM for the half of the compounds with a filed dose
Pf growth 96h: P. falciparum growth inhibition at 96 hours | Potency, µM (top dose mostly 28.7 µM), most hits filed as inhibitors | P. falciparum luciferase reporter growth, 96 h | 320,000 compounds, 6.9% hits
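Plates of compound plus infected erythrocytes (2% hematocrit, 0.05% parasitemia final) incubate 96 hours, 37 C, 5% CO2. Detection reagent added; reduced luminescence from the parasites' luciferase reporter flags inhibition.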
Pf growth 48h: inhibits P. falciparum growth in the first generation, 48 h; P. falciparum luciferase growth in erythrocytes, 48 h; Potency, µM (series often up to 28.7 µM), most hits filed as inhibitors; 310,000 compounds, 5.9% hits
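Erythrocytes infected with P. falciparum carrying an integrated firefly luciferase reporter (2% hematocrit, 0.1% parasitemia final) were exposed to compounds in RPMI 1640 with 0.5% Albumax at 37 C, 5% CO2. Growth inhibition was scored as reduced luminescence.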
Hits are given with their value; - = inactive; ? = inconclusive; . = no result given; [ ] = another dose, or the depositor's remark. Unless noted, the call rests on the fitted dose curve; in most records, active means well fitted inhibition curve with a large enough effect; inconclusive means small, poorly fitted or top-dose-only effect, or another doubt; inactive means no such curve, though single readings can be large or run the other way.

SMILES	Shiga toxin inh	Cycloheximide cs	Pf growth 96h	Pf growth 48h
O=c1oc2cc(Br)ccc2n1CSC1=NCCS1	100.1	33.9	-	?
CCc1ccc(OCC(=O)N/N=C(\C)c2ccc(O)cc2O)cc1	-	-	-	-
CC1CCN(S(=O)(=O)c2ccc(C(=O)NNC(=O)C3CC3)cc2)CC1	-	-	-	-
COc1ccc(OCCOc2cccc(C=C3C(=O)NC(=O)NC3=O)c2)cc1	33.2	32.9	-	-
COc1ccc(S(=O)(=O)N(CC(=O)NCc2ccco2)c2ccccc2OC)cc1	-	-	-	?
N/C(CN1CCCC1=O)=N\OC(=O)c1ccc(Cl)c(Cl)c1	-	23	-	-
CCc1nc(SCC(=O)NNC(=O)C(C)C)c2ccccc2n1	-	-	12µM	?
Cn1c(C(=O)NC2CC2)cc(=O)n(C)c1=O	-	-	-	-
O=C(O)CC/C(=C\c1ccc(N2CCOCC2)c([N+](=O)[O-])c1)c1nc2ccccc2s1	-	11	-	-
CCOCC(=O)Nc1ccc(C(=O)Nc2ccccc2Cl)cc1	-	25.5	-	-
CCCOc1ccc2nc(C)c(CCC)c(SC(=N)N)c2c1	-	-	6.57µM	1.17µM
O=C(Cc1ccccc1)Nc1nccs1	-	-	-	-
C=CCNC(=O)c1ccccc1NC(=O)c1ccc(Cl)c(S(=O)(=O)Nc2ccccc2)c1	-	-	?	?
Cc1onc(-c2c(F)cccc2Cl)c1C(=O)N=C(N)N1CC(C)OC(C)C1 (stereo unspecified)	-	-	10.4µM	?
O=C(c1cccc(F)c1)N1CCN(Cc2ccco2)CC1	-	-	6.57µM	-
Cc1c(/C=N/NC(=O)c2ccc(O)cc2)c2ccccn2c1C(=O)c1ccc(F)cc1	-	-	?	4.15µM
CC(C)c1ccc(CNC(=O)C(=O)NCC2CCCO2)cc1 (stereo unspecified)	-	-	?	-
Cc1nn(C)c(C(=O)Nc2c(C)nn(Cc3c(F)c(F)c(F)c(F)c3F)c2C)c1Br	-	-	?	-
Cc1ccc(-c2ccc(SCC(=O)Nc3ccc4c(c3)OCCO4)nn2)cc1	22	28	-	-
COc1ccc(CNC(=O)c2ccc(CS(=O)(=O)c3ccc(Br)cc3)o2)cc1	-	-	-	-
CCC1=C(OC(=O)N(CC)CC)N2C(=O)OC(=NCCc3c[nH]c4ccccc34)[C@]2(C)[C@H]2C1=CC[C@H]1C(=O)NC(=O)[C@H]12	-	-	?	12µM
COC(=O)c1ccc(Cn2cc(Cl)cn2)o1	-	-	-	-
O=C(O)CC/C(=C\c1ccc(Cl)c([N+](=O)[O-])c1)c1nc2ccccc2s1	-	-	-	-
CCOc1ccc(NC(=S)N=Nc2c(O)[nH]c3ccccc23)cc1	-	12.6	1.65µM	?
CN(C)CCCNc1ccc(-c2cc(Nc3cccc(Cl)c3)ncn2)cn1	-	-	0.928µM	1.85µM
SMILES	Shiga toxin inh	Cycloheximide cs	Pf growth 96h	Pf growth 48h
COc1cc(CC(=O)OCn2nnc3ccccc3c2=O)cc(OC)c1OC	-	-	-	-
O=C(CBr)Nc1c2c(nn1-c1ccccc1)CSC2	-	-	-	-
O=C1C(I)=CC(=C(c2cc(I)c(O)c(I)c2)c2ccccc2C(=O)O)C=C1I	.	.	-	-
C[N+](C)(C)CCCCCC[N+](C)(C)C	.	.	-	-
CCCc1nc2ccccc2c(C(=O)OCC(=O)Nc2cccc(S(=O)(=O)N3CCOCC3)c2)c1CC	-	-	7.38µM	?
CN1CC(C(=O)Nc2ccc(F)c(Cl)c2)CC1=O (stereo unspecified)	-	-	-	-
Cc1c(/C=N/NC(=O)c2ccccc2O)c2ccccn2c1C(=O)c1ccc(F)cc1	-	15.4	?	8.28µM
CSc1ccccc1NC(=O)c1ccc(Br)o1	45	36	-	.
Cn1c(=O)[nH]c(=O)c2c1nc(N1CCN(Cc3ccccc3)CC1)n2CCCc1ccccc1	-	-	.	5.22µM
CC(=O)N1CC=CC1(C)C(=O)O (stereo unspecified)	-	-	-	-
COc1ccc(C=O)cc1CSc1ccccn1	-	11	-	-
CCOc1ccccc1NC(=O)C1CCCN(S(=O)(=O)c2cccc3cccnc23)C1 (stereo unspecified)	-	-	?	?
CCCCN=C1NN=C(c2cccc([N+](=O)[O-])c2)CS1	84	24	-	-
O=c1c2ccccc2[nH]c(=S)n1-c1ccc(Br)cc1	-	-	?	?
N#Cc1c(N)nc(N)nc1Nc1ccc(Br)cc1	90	41	-	-
NC(=S)N=Nc1c(O)[nH]c2ccccc12	-	-	?	-
NC(=O)c1nsc(C(=O)N(c2ccccc2)C(C(=O)NCC2CCCO2)c2ccc3ncccc3c2)c1N (stereo unspecified)	-	-	?	12µM
COC(=O)[C@H](Cc1ccccc1)NC(=O)N1CCC(C)CC1	-	-	.	-
CCC(=O)c1cc(F)ccc1OCC(=O)N1CCN(c2ccc(F)cc2)CC1	-	-	-	-
Fc1cccc(Cl)c1CSc1ncn[nH]1	-	-	.	-
CCOc1ccc(NC(=O)c2[nH]c(C)c(C(C)=O)c2C)cc1	43	31	-	-
CC1CC(C)CN(CC(C)(C)NS(=O)(=O)c2ccc(Cl)cc2)C1 (stereo unspecified)	-	-	?	.
NC(=O)[C@H]1O[C@@H](O)[C@H](O)[C@@H](O)[C@@H]1O	.	.	-	-
Cc1cc2nc(-c3ccc[nH]c3=O)n(Cc3cccc(F)c3)c2cc1C	-	-	-	-
CCOc1ccc(C(C(=O)NCC2CCCO2)N(Cc2cccc(OC)c2)C(=O)c2snc(C(N)=O)c2N)cc1 (stereo unspecified)	-	-	?	13µM
SMILES	Shiga toxin inh	Cycloheximide cs	Pf growth 96h	Pf growth 48h
CCn1c(SCC(=O)Nc2cc(Cl)ccc2OC)nnc1C1CC1	-	-	-	-
CCCN(CC(=O)Nc1ccccc1C)C(=O)c1ccc(COc2ccccc2)cc1	85.1	30.1	-	?
Cc1ccc(N2CN(Cc3ccco3)CNC2=S)c(C)c1	-	-	?	?
CCOc1ccccc1NC(=O)C1CCCN1S(=O)(=O)c1ccccc1C(F)(F)F (stereo unspecified)	.	.	?	8.28µM
CC(C)Cn1c(-c2ccncc2)n[nH]c1=S	-	-	3.7µM	-
O=C(CN1C(=O)C2CCCCC2C1=O)Nc1nccs1 (stereo unspecified)	-	-	-	-
COC(=O)C1=C(c2cccc(OCc3ccccc3)c2)C[C@@H]2CC[C@H]1N2C(=O)NCc1ccc2[nH]ccc2c1	.	.	?	13µM
Cc1ccc2c(C)nc(/N=C(\N)NC(=O)N3c4ccccc4Sc4ccccc43)nc2c1	-	-	-	13.1µM
Cc1ccc2nc(-c3ccc(SCC(=O)Nc4ccc5c(c4)OCCO5)nc3)[nH]c2c1	81	107	-	-
Cc1ccc(/C(O)=C2/C(=O)C(=O)OC2c2ccc(Cl)cc2)cc1 (stereo unspecified)	-	23.7	-	-
Cc1cccc(OCc2nnc(-c3ccc(F)cc3)o2)c1	.	.	-	-
Cn1c(=O)[nH]c(=O)c2c1nc([N+](=O)[O-])n2Cc1ccccc1	-	-	13.1µM	7.38µM
CCN(CC)/C(=N\S(=O)(=O)c1ccc(F)cc1)c1ccccc1	-	-	-	-
CC(=O)Nc1ccc(NC(=O)CN(C)CC(=O)Nc2ccccc2Br)cc1	-	-	?	-
COc1ccc(CC(=O)OCC(=O)Nc2ccc(F)cc2)cc1	.	.	-	-
COC(=O)C1=C(c2cccc(OCc3ccccc3)c2)C[C@@H]2CC[C@H]1N2C(=O)NCc1ccc(F)cc1	.	.	9.3µM	12µM
